Reference: the supplement of paper PMC8975748
± gives the standard deviation of the averaged measurements.

Key:
[1] = tested on: Saccharomyces cerevisiae BY4741 SeMeCo community; test: mean cell size (pixel area) (pixels); higher = larger cells; details: 10 µM; 24 h; SM minimal medium
Procedure, shortened: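 A four-plasmid fluorescent Saccharomyces cerevisiae BY4741 community was tested; each plasmid complements one auxotrophy and carries a fluorescent marker. An overnight preculture at OD600 = 1.0 was diluted to OD600 = 0.3, and 70 µl was added to 384-well plates acoustically predosed with drug (final 10 µM) in SM medium for 24 h. Cells were fixed with paraformaldehyde and imaged by automated confocal microscopy, with analysis in Harmony. Mean cell pixel area per well is averaged over 3 replicates. Same SeMeCo high-content imaging drug screen: Selleck FDA-approved drugs at 10 µM, 24 h in SM medium, 384-well plates, 3 replicates.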

[2] = tested on: Saccharomyces cerevisiae BY4741 SeMeCo community; test: z-score of prototroph abundance vs DMSO median; higher = larger share of this subpopulation than in DMSO controls; details: 10 µM; 24 h; SM minimal medium; subpopulation (auxotrophy): Prototroph
Procedure, shortened: (§1)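 Four plasmids, each restoring a single auxotrophy and encoding a distinct fluorescent protein, were carried by a Saccharomyces cerevisiae BY4741 community. After overnight growth to OD600 1.0 and dilution to 0.3, 70 µl per well was grown for 24 h in minimal SM medium on 384-well plates acoustically predosed with library drugs at 10 µM final. Following paraformaldehyde fixation, automated confocal microscopy was used, with single-auxotroph fluorescent strains defining thresholds and autofluorescence correction. Subpopulation abundance was then scored as a z-score against the vehicle-well median.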

[3] = tested on: Saccharomyces cerevisiae BY4741 SeMeCo community; test: z-score of subpopulation abundance vs DMSO median, subpopulation auxotrophic for M; higher = larger share of this subpopulation than in DMSO controls; details: 10 µM; 24 h; SM minimal medium; subpopulation (auxotrophy): M
Procedure, shortened: as §1

[4] = tested on: Saccharomyces cerevisiae BY4741 SeMeCo community; test: z-score of subpopulation abundance vs DMSO median, subpopulation auxotrophic for L; higher = larger share of this subpopulation than in DMSO controls; details: 10 µM; 24 h; SM minimal medium; subpopulation (auxotrophy): L
Procedure, shortened: as §1

[5] = tested on: Saccharomyces cerevisiae BY4741 SeMeCo community; test: z-score of subpopulation abundance vs DMSO median, subpopulation auxotrophic for U; higher = larger share of this subpopulation than in DMSO controls; details: 10 µM; 24 h; SM minimal medium; subpopulation (auxotrophy): U
Procedure, shortened: as §1

[6] = tested on: Saccharomyces cerevisiae BY4741 SeMeCo community; test: z-score of subpopulation abundance vs DMSO median, subpopulation auxotrophic for H; higher = larger share of this subpopulation than in DMSO controls; details: 10 µM; 24 h; SM minimal medium; subpopulation (auxotrophy): H
Procedure, shortened: as §1

[7] = tested on: Saccharomyces cerevisiae BY4741 SeMeCo community; test: z-score of subpopulation abundance vs DMSO median, subpopulation auxotrophic for LU; higher = larger share of this subpopulation than in DMSO controls; details: 10 µM; 24 h; SM minimal medium; subpopulation (auxotrophy): LU
Procedure, shortened: as §1

[8] = tested on: Saccharomyces cerevisiae BY4741 SeMeCo community; test: z-score of subpopulation abundance vs DMSO median, subpopulation auxotrophic for HM; higher = larger share of this subpopulation than in DMSO controls; details: 10 µM; 24 h; SM minimal medium; subpopulation (auxotrophy): HM
Procedure, shortened: as §1

[9] = tested on: Saccharomyces cerevisiae BY4741 SeMeCo community; test: z-score of subpopulation abundance vs DMSO median, subpopulation auxotrophic for HU; higher = larger share of this subpopulation than in DMSO controls; details: 10 µM; 24 h; SM minimal medium; subpopulation (auxotrophy): HU
Procedure, shortened: as §1

[10] = tested on: Saccharomyces cerevisiae BY4741 SeMeCo community; test: z-score of subpopulation abundance vs DMSO median, subpopulation auxotrophic for UM; higher = larger share of this subpopulation than in DMSO controls; details: 10 µM; 24 h; SM minimal medium; subpopulation (auxotrophy): UM
Procedure, shortened: as §1

[11] = tested on: Saccharomyces cerevisiae BY4741 SeMeCo community; test: z-score of subpopulation abundance vs DMSO median, subpopulation auxotrophic for HL; higher = larger share of this subpopulation than in DMSO controls; details: 10 µM; 24 h; SM minimal medium; subpopulation (auxotrophy): HL
Procedure, shortened: as §1

[12] = tested on: Saccharomyces cerevisiae BY4741 SeMeCo community; test: z-score of subpopulation abundance vs DMSO median, subpopulation auxotrophic for HLU; higher = larger share of this subpopulation than in DMSO controls; details: 10 µM; 24 h; SM minimal medium; subpopulation (auxotrophy): HLU
Procedure, shortened: as §1

[13] = tested on: Saccharomyces cerevisiae BY4741 SeMeCo community; test: z-score of subpopulation abundance vs DMSO median, subpopulation auxotrophic for HLM; higher = larger share of this subpopulation than in DMSO controls; details: 10 µM; 24 h; SM minimal medium; subpopulation (auxotrophy): HLM
Procedure, shortened: as §1

[14] = tested on: Saccharomyces cerevisiae BY4741 SeMeCo community; test: z-score of subpopulation abundance vs DMSO median, subpopulation auxotrophic for HUM; higher = larger share of this subpopulation than in DMSO controls; details: 10 µM; 24 h; SM minimal medium; subpopulation (auxotrophy): HUM
Procedure, shortened: as §1

[15] = tested on: Saccharomyces cerevisiae BY4741 SeMeCo community; test: z-score of subpopulation abundance vs DMSO median, subpopulation auxotrophic for LUM; higher = larger share of this subpopulation than in DMSO controls; details: 10 µM; 24 h; SM minimal medium; subpopulation (auxotrophy): LUM
Procedure, shortened: as §1

[16] = tested on: Saccharomyces cerevisiae BY4741 SeMeCo community; test: z-score of subpopulation abundance vs DMSO median, subpopulation auxotrophic for HLUM; higher = larger share of this subpopulation than in DMSO controls; details: 10 µM; 24 h; SM minimal medium; subpopulation (auxotrophy): HLUM
Procedure, shortened: as §1

[17] = tested on: Saccharomyces cerevisiae BY4741 SeMeCo community; test: z-score of subpopulation abundance vs DMSO median, subpopulation auxotrophic for LM; higher = larger share of this subpopulation than in DMSO controls; details: 10 µM; 24 h; SM minimal medium; subpopulation (auxotrophy): LM
Procedure, shortened: as §1

| SMILES | mean cell size [1] | z-score of prototroph abundance [2] | z-score of subpopulation abundance [3] | z-score of subpopulation abundance [4] | z-score of subpopulation abundance [5] | z-score of subpopulation abundance [6] | z-score of subpopulation abundance [7] | z-score of subpopulation abundance [8] | z-score of subpopulation abundance [9] | z-score of subpopulation abundance [10] | z-score of subpopulation abundance [11] | z-score of subpopulation abundance [12] | z-score of subpopulation abundance [13] | z-score of subpopulation abundance [14] | z-score of subpopulation abundance [15] | z-score of subpopulation abundance [16] | z-score of subpopulation abundance [17] |
| --- | --- | --- | --- | --- | --- | --- | --- | --- | --- | --- | --- | --- | --- | --- | --- | --- | --- |
| CNC1CCCN(c2c(F)cc3c(=O)c(C(=O)O)cn(C4CC4)c3c2OC)C1 (stereo not drawn) [Balofloxacin] | 12.32 ± 0.029 | -0.14 | 0.44 | -0.33 | 0.18 | -0.4 | -0.04 | -0.09 | 0.32 | 0.59 | -0.7 | -0.57 | -0.9 | 0.67 | 0.17 | -0.35 | – |
| COc1cc(NC(C)CCCN)c2ncccc2c1 (stereo not drawn) [Primaquine Diphosphate] | 12.6 ± 0.24 | 0.58 | 1.17 | -0.56 | -1.22 | 0.32 | -1.15 | – | -1.2 | -0.88 | -0.43 | -0.39 | 0.32 | -1.39 | -0.75 | – | 0.09 |
| Cc1cccc(Nc2ccccc2C(=O)O)c1C [Mefenamic Acid] | 12.4 ± 0.21 | 0.48 | 0.15 | 0.31 | -0.58 | – | -0.62 | -0.11 | 0.29 | -0.74 | 0.24 | -0.38 | -0.42 | -0.64 | -0.45 | -0.2 | – |
| Clc1ccc(C(Cn2ccnc2)OCc2ccc(Sc3ccccc3)cc2)c(Cl)c1 (stereo not drawn) [Fenticonazole Nitrate] | 10.7 ± 0.2 | -13.4 | -13.8 | 4.64 | 4.22 | 25 | 4.88 | -6.61 | 28.7 | -3.35 | 62.4 | 14.8 | 30.4 | 4.77 | -1.04 | 109 | – |
| CO[C@H]1C[C@@H]2CC[C@@H](C)[C@@](O)(O2)C(=O)C(=O)N2CCCC[C@H]2C(=O)O[C@H]([C@H](C)C[C@@H]2CC[C@@H](O)[C@H](OC)C2)CC(=O)[C@H](C)/C=C(\C)[C@@H](O)[C@@H](OC)C(=O)[C@H](C)C[C@H](C)/C=C/C=C/C=C/1C [Rapamycin (Sirolimus)] | 14.19 ± 0.085 | -18.4 | -2.04 | -1.39 | – | 14.3 | 3.56 | – | 29.9 | 13.7 | 13.8 | 21 | 16 | 33 | 11.9 | 20.9 | 5.67 |
| Nc1c(CC(=O)O)cccc1C(=O)c1ccccc1 [Amfenac Sodium Monohydrate] | 12.78 ± 0.078 | 0.49 | 0.25 | -0.33 | 0.11 | -0.38 | -0.63 | – | – | -0.16 | -0.27 | 0.63 | 2.36 | 0.74 | – | 0.57 | 0.25 |
| O=C1CCc2ccc(OCCCCN3CCN(c4cccc(Cl)c4Cl)CC3)cc2N1 [Aripiprazole] | 12.3 ± 0.16 | -0.84 | 0.38 | 1.13 | – | 0.82 | 0.61 | – | – | – | 1.38 | 1.16 | 0.77 | 0.36 | – | 0.56 | 1.05 |
